# From ChEMBL document CHEMBL1157539, “Thousands of chemical starting points for antimalarial lead identification” (Nature, 2010)
# Test system: Plasmodium falciparum
# Assay: GSK_TCMDC: Inhibition of Plasmodium falciparum Dd2 in whole red blood cells, using parasite LDH activity as an index of growth. Test compounds present at 2uM
# Format: functional
row,Compound,Inhibition [%]
1,CCCCOc1cc(OC)c2ccccc2c1CCNCCCCNCCc1c(OCCCC)cc(OC)c2ccccc12.CS(=O)(=O)O,82
2,Cc1nc(C)c(CC(=O)Nc2ccc(-c3ccc(-c4nc5cc(C(F)(F)F)ccc5[nH]4)s3)cc2)s1,29
3,CN1CCN(c2cc(-c3ccncc3)nc(-c3cccnc3)n2)CC1,98
4,O=C(NCCCCCN1CCC(c2c[nH]c3ccccc23)C1)Nc1ccc(Cl)c(Cl)c1 (stereo not given),19
5,CC(C)(C)c1ccc(CN2CCC(CNC(=O)c3cc(-c4cccc(F)c4)cs3)C2)cc1.O=C(O)C(F)(F)F (stereo not given),55
6,CN(C)CCOc1cc(NC(=O)Nc2ccc(-c3ccncc3)c(C(F)(F)F)c2)ccc1Cl,79
7,CC(CN1CCN(C)CC1)C(=O)Nc1ccc(-c2ccc(-c3nc4ccccc4[nH]3)cc2)cc1 (stereo not given),87
8,COc1cc(C)c(NC(=O)c2cccc3c(=O)c(C)c(-c4ccccc4)oc23)cc1OC,32
9,Cc1ccc(-c2nc3cc(C(=O)NC4CCN(Cc5ccccc5)CC4)ccc3[nH]2)cc1,53
10,Cc1oc(-c2cccc(Oc3ccccc3)c2)nc1CN(Cc1cnn(C)c1)C(C)C,61
11,C=CCc1cc(OC)ccc1OCCCOc1c(C)nc(N)nc1N.Cl,97
12,N#Cc1ccc(S(=O)(=O)N2C(c3cccc([N+](=O)[O-])c3)C(C(=O)c3ccccc3)N(C3CCCCC3)C2c2cccc([N+](=O)[O-])c2)cc1 (stereo not given),79
13,CCOc1cc(C)ccc1C1CCN(CCCCNC(=O)c2ccc(-c3ccc(Cl)cn3)cc2)CC1.Cl,8
14,CCCCc1cc(NCC)nc(Nc2ccc(OC)cc2)n1,32
15,O=C(Nc1cccc(-c2ccc(CN3CCCC3)cc2)c1)c1ccc(Cl)cc1.O=C(O)C(F)(F)F,47

# Test system: HepG2
# Assay: GSK_TCMDC: Percent inhibition of human HepG2 cell line. Test compounds present at 10uM.
# Format: functional
row,Compound,Inhibition [%]
1,CCN(CC)CCN(Cc1ccc(-c2ccc(C(F)(F)F)cc2)cc1)C(=O)Cn1c(CCc2ccccc2F)nc(=O)c2ccccc21.O=C(O)C(O)C(O)C(=O)O,39
2,COc1ccccc1C(C)NCC(=O)Nc1ccccc1Sc1ccccc1 (stereo not given),0
3,Nc1nccc2ccc(-c3ccsc3)cc12.O=C(O)C(F)(F)F,38
4,Br.COc1ccccc1CCCON1C(=N)N=C(N)NC1(C)C,68
5,COc1cc(CN2CCC(N3CCc4cc(NC(=O)c5cc(C)on5)ccc43)C2)ccc1F (stereo not given),1
6,COc1ccc(CN(C)CCCOc2ccc(NC(=O)C=Cc3ccc(C(C)(C)C)cc3)cc2)cc1OC,14
7,Cc1cc(N[C@@H](Cc2ccccc2)C(=O)NCCOc2ccccc2)nc(NCCc2ccc(F)cc2)n1.O=C(O)C(F)(F)F,5
8,COc1ccc(-c2cc(Nc3nc(-c4cccc(Cl)c4)nc4ccccc34)ccn2)cc1,3
9,CCN(CC)CCN(Cc1ccc(-c2ccc(C(F)(F)F)cc2)cc1)C(=O)c1c[nH]c2ccc(Br)cc12,80
10,COc1ccc(-c2cnc3[nH]cc(-c4ccc(C(=O)O)cc4)c3c2)cn1.O=C(O)C(F)(F)F,35
11,CC1(C)NC(N)=NC(=N)N1OCc1cccc(Cl)c1Cl.Cl,68
12,O=C(Nc1cccc(CN2CCCN(Cc3ccccc3)CC2)c1)c1ccc(-c2ccccc2)cc1.O=C(O)C(F)(F)F,45
13,O=C(NCCCN1CCN(c2cccc(Cl)c2)CC1)c1ccc(-c2nc3cc(Cl)c(Cl)cc3[nH]2)c(F)c1,3
14,Cn1cnc2c(SCc3ccccc3OCc3ccccc3)ncnc21,6
15,Cc1ccc(F)cc1S(=O)(=O)NCC(C)c1ccc(NC(=O)Nc2cccc(F)c2)cc1 (stereo not given),20
16,CN1CCN(c2ccc(Cl)cc2NC(=O)C2COc3ccccc3O2)CC1 (stereo not given),2
17,N#Cc1cccc(NC(=O)Nc2cccc(-c3cccc(-c4nc5ccccc5[nH]4)c3)c2)c1,46
18,CCCc1ccccc1Nc1nc(C)cc(N(CC)CCCN2CCCCC2)n1.O=C(O)C(F)(F)F,27
19,CC(=O)Nc1ncc(C(=O)Nc2ccc(-c3cccc(-c4nc5cc(C(F)(F)F)ccc5[nH]4)c3)cc2)s1,79
20,COc1ccc(OCCCON)cc1.Cl,3

row,Compound,Inhibition [%]
1,COc1ccc(C(=O)Nc2ccc(-c3ccc([N+](=O)[O-])cc3)cc2)cc1CCCN(C)C.Cl,20
2,COc1ccc(-c2cc(-c3nc4cc(C(=O)N5CCOCC5)ccc4[nH]3)c(=O)n(C)c2)cc1OC.O=C(O)C(F)(F)F,6
3,Cc1cccc2c(/C=C/C(=O)NC3CCC(CCN4CCc5ccc(C#N)cc5CC4)CC3)c[nH]c12.Cl (stereo not given),18
4,Oc1cc(Nc2ccnc3cc(I)ccc23)ccc1F,0
5,Cc1cccc2nc(-c3cccc(-c4cccc(NC(=O)Nc5cccc(C#N)c5)c4)c3)[nH]c12,22
6,CCCCOc1cc(OC)c2ccccc2c1CCNCCCCNCCc1c(OCCCC)cc(OC)c2ccccc12.CS(=O)(=O)O,100
7,Cc1nc(C)c(CC(=O)Nc2ccc(-c3ccc(-c4nc5cc(C(F)(F)F)ccc5[nH]4)s3)cc2)s1,57
8,CN1CCN(c2cc(-c3ccncc3)nc(-c3cccnc3)n2)CC1,13
9,O=C(NCCCCCN1CCC(c2c[nH]c3ccccc23)C1)Nc1ccc(Cl)c(Cl)c1 (stereo not given),28
10,CC(C)(C)c1ccc(CN2CCC(CNC(=O)c3cc(-c4cccc(F)c4)cs3)C2)cc1.O=C(O)C(F)(F)F (stereo not given),32
11,CN(C)CCOc1cc(NC(=O)Nc2ccc(-c3ccncc3)c(C(F)(F)F)c2)ccc1Cl,36
12,CC(CN1CCN(C)CC1)C(=O)Nc1ccc(-c2ccc(-c3nc4ccccc4[nH]3)cc2)cc1 (stereo not given),13
13,COc1cc(C)c(NC(=O)c2cccc3c(=O)c(C)c(-c4ccccc4)oc23)cc1OC,96
14,Cc1ccc(-c2nc3cc(C(=O)NC4CCN(Cc5ccccc5)CC4)ccc3[nH]2)cc1,20
15,Cc1oc(-c2cccc(Oc3ccccc3)c2)nc1CN(Cc1cnn(C)c1)C(C)C,22
16,C=CCc1cc(OC)ccc1OCCCOc1c(C)nc(N)nc1N.Cl,67
17,N#Cc1ccc(S(=O)(=O)N2C(c3cccc([N+](=O)[O-])c3)C(C(=O)c3ccccc3)N(C3CCCCC3)C2c2cccc([N+](=O)[O-])c2)cc1 (stereo not given),16
18,CCOc1cc(C)ccc1C1CCN(CCCCNC(=O)c2ccc(-c3ccc(Cl)cn3)cc2)CC1.Cl,19
19,CCCCc1cc(NCC)nc(Nc2ccc(OC)cc2)n1,30
20,O=C(Nc1cccc(-c2ccc(CN3CCCC3)cc2)c1)c1ccc(Cl)cc1.O=C(O)C(F)(F)F,29
